JMJD2E inh: qHTS Assay for Inhibitors of Human Jumonji Domain Containing 2E (JMJD2E). Lysine-specific demethylase 4E (Homo sapiens), B2RXH2. JMJD2E catalytic domain, FDH-coupled NADH fluorescence (FDH is formaldehyde dehydrogenase). AID 2147, 2009. Potency, µM (highest dose often 57.1 µM), without a hit: top-dose activity change, negative = inhibition, most hits filed as inhibitors. 230,000 compounds, 1.6% hits; active means well fitted inhibition curve with a large enough effect, not every such curve was filed as active; inconclusive means small, poorly fitted or top-dose-only effect, or another doubt; inactive means no such curve, though single readings can be large or run the other way;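 further: potency means the concentration at half of the fitted maximal effect; 0% = wells with enzyme and -100% = buffer wells without enzyme; nearly all actives have a fitted effect of over 50% in size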
Target sequence (B2RXH2 1-337 limits assumed): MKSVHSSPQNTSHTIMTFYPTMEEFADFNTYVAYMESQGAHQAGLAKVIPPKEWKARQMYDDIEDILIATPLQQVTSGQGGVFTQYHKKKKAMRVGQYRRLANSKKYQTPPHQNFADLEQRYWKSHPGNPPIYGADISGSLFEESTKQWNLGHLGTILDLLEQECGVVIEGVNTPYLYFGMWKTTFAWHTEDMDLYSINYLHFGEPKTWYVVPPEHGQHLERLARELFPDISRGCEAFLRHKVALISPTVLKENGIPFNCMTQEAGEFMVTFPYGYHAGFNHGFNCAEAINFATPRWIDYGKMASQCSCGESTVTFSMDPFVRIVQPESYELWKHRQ
G9a inh: qHTS Assay for Inhibitors of Histone Lysine Methyltransferase G9a | G9a H3K9 monomethylation, AlphaScreen, 2 h | Potency, µM (doses to about 102 µM), for inactives: at the highest dose activity, negative = inhibition, actives largely listed as inhibitors | 350,000 compounds, 8.8% hits | AID 504332, 2011; further: potency means the concentration at half of the fitted maximal effect; on the % scale 0 is the no-effect control and ±100 the full control effect; nearly all actives have a fitted effect of over 75% in size
Target sequence (Q96KQ7 913-1193 limits assumed): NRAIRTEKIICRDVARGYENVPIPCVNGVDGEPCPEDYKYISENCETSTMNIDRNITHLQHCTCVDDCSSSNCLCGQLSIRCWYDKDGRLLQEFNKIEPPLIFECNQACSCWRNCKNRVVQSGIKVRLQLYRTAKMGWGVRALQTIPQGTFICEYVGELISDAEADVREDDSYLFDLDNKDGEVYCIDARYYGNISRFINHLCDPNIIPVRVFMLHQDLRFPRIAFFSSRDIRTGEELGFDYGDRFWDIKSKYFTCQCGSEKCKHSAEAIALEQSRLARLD
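Chemiluminescent proximity detection of H3K9 monomethylation, read after 10 min bead incubation in the dark. Reaction: 20 nM G9a, 500 nM biotin-H3K9 peptide, 20 uM SAM cofactor, 2 h, room temperature, following 15 min enzyme-compound preincubation.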
ALDH1A1 block: qHTS Assay for Inhibitors of Aldehyde Dehydrogenase 1 (ALDH1A1); Potency, µM (doses to about 75.3 µM), without a hit: top-dose activity, negative = inhibition, most hits filed as inhibitors; AID 1030, 2008; Purified ALDH1A1, NADH fluorescence, propionaldehyde substrate; Aldehyde dehydrogenase 1A1 (Homo sapiens), P00352; 220,000 compounds, 7.3% hits; active means well fitted inhibition curve with a large enough effect, not every such curve was filed as active; inconclusive means small, poorly fitted or top-dose-only effect, or another doubt; inactive means no such curve, though single readings can be large or run the other way;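 further: potency means the concentration at half of the fitted maximal effect; plate controls were no enzyme wells and a reference inhibitor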
Sfp inh: qHTS Assay for Inhibitors of Bacillus subtilis Sfp phosphopantetheinyl transferase (PPTase); 4'-phosphopantetheinyl transferase ffp (Bacillus subtilis), Q9F4F7; Potency, µM, for the others: largest response in the series, negative = inhibition, actives largely listed as inhibitors; Biochemical Sfp PPTase activity, qHTS; 310,000 compounds, 3.5% hits;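 further: the enzyme is Sfp with the accession as filed and its product quenches rhodamine fluorescence; potency means the concentration at half of the fitted maximal effect; 0% = enzyme reaction without inhibitor and -100% = no enzyme wells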
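Fluorescence-quenching assay: 15 nM Sfp-PPTase preincubated 15 min at room temperature with compound, then 5 uM rhodamine-CoA and 12.5 uM BHQ-2-labelled YbbR peptide added. Fluorescence (ex 525/em 598 nm) read at start and after 30 min; difference gives rate.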
miR-21 act: qHTS Assay for Modulators of miRNAs and/orActivators of miR-21 | HeLa miR-21 FLuc reporter, luciferase, 48 h | Potency, µM (doses to about 38.3 µM), for inactives: at the highest dose activity change, positive = activation, hits mostly activators | 340,000 tested, under 10 active;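 further: % of control where 0% means no effect; miR-21 action dims this reporter so a rising signal means less miR-21 action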
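HeLa cells endogenously expressing miR-21, stably carrying CMV-driven firefly luciferase with a downstream miR-21 binding site, 2000 cells/well. Titrations up to approximately 40 uM, 48 hours; luciferase luminescence read.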
Lamin A splicing: qHTS Assay for Modulators of Lamin A Splicing. Potency, µM (series often up to 46.1 µM), without a hit: top-dose ratio change, negative = inhibition, hits mostly inhibitors. AID 1487, 2009. 200,000 compounds, 0.01% hits. HeLa LMNA splicing GFP/RFP minigene ratio, 48 h; active means well fitted inhibition curve with a large enough effect in the signal ratio, with a control signal flat, not every such curve was filed as active; inconclusive means small, poorly fitted or top-dose-only effect, or effect the other way, or a change in a side signal; the % refers to the signal ratio; further: potency means the concentration at half of the fitted maximal effect; on the % scale 0 is the no-effect control and ±100 the full control effect
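S3 HeLa cells stably expressing lamin A-EGFP splicing minigene plus DsRed2, 600 cells/well, 48 h compound exposure at 37C. Laser-scanning cytometry; analysed as GFP (500-530 nm)/RFP (575-640 nm) total intensity ratio; 0.5% DMSO vehicle.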
An asterisk follows results filed as active; ! = a repeat was not active; [ ] = another dose, or the depositor's remark. This is a sample that favours compounds with a hit; in the whole collection about 13% have one here. Unless noted, the call rests on the fitted dose curve; in most records, active means well fitted curve in the direction sought with a large enough effect; inconclusive means small, poorly fitted or top-dose-only effect, or another doubt; inactive means no such curve, though single readings can be large; an effect the other way counts as inactive or inconclusive.

`O=[N+]([O-])c1ccc(Nc2ccc(F)cc2)cc1` gave G9a inh 9%, Sfp inh 9% and miR-21 act -11%.
For O=C(COC(=O)c1ccc(Br)o1)NC1CCCc2ccccc21 (stereo not given) the results were G9a inh 3%[59 µM].
For COc1ccc(C)cc1Nc1n[n+](C)c(-c2ccc(O)cc2O)s1 the results were G9a inh 18µM*, Sfp inh -7% and miR-21 act 1%.
`CCN(CC)c1ccc(CNc2ccc(Br)cn2)cc1` gave JMJD2E inh inconclusive, G9a inh inconclusive, ALDH1A1 block 7.1µM*, Sfp inh -8%, miR-21 act -26% and Lamin A splicing 9%.
For Cc1ccc(-c2ccc(/C=C/C(=O)c3ccccc3)o2)cc1 the results were JMJD2E inh inconclusive, G9a inh -19%[59 µM], ALDH1A1 block 3.2µM*, Sfp inh 11µM*, miR-21 act -30% and Lamin A splicing inconclusive.
Screening Cc1ccc(C(=O)C[n+]2cc(Br)cc(Br)c2)cc1[N+](=O)[O-] returned JMJD2E inh 4%, G9a inh 50µM*, ALDH1A1 block 16µM*, Sfp inh -4%, miR-21 act -10% and Lamin A splicing -2%.
Screening Cc1cccc(N2CSC3=C(C#N)C(c4ccc(C)o4)CC(=O)N3C2)c1 (stereo not given) returned JMJD2E inh 28µM*, G9a inh 3.5µM*, ALDH1A1 block 8.9µM*, Sfp inh 2.8µM*, miR-21 act -19% and Lamin A splicing 11%.
Screening COc1ccc(C(=O)C2CCCN(C(=O)c3ccccc3C(C)=O)C2)cc1F (stereo not given) returned JMJD2E inh 3%, G9a inh 13%, ALDH1A1 block inconclusive, Sfp inh 3% and miR-21 act -26%.
For NC(=S)Nc1ccc(Oc2ccc(NC(N)=S)cc2)cc1 the results were JMJD2E inh -5%, G9a inh -4%[59 µM], ALDH1A1 block 28µM*, Sfp inh -11%, miR-21 act 20% and Lamin A splicing -3%.
Screening Cc1ccccc1CN1CCN(C(=O)CC(C)C)CC1 returned G9a inh -8%[0.501 µM], Sfp inh 79µM* and miR-21 act -3%.
COc1cc(NS(=O)(=O)c2ccc(NC(=S)NC(=O)C3CCCC3)cc2)nc(OC)n1 was read as JMJD2E inh 4%, G9a inh -27%[2.33 µM], ALDH1A1 block 25µM*, Sfp inh -26%, miR-21 act -3% and Lamin A splicing 1%.
ClCC1NCC(c2ccccc2Cl)c2c1[nH]c1ccccc21 (stereo not given) was read as JMJD2E inh -5%, G9a inh inconclusive, ALDH1A1 block 4%, Sfp inh -3%, miR-21 act -4% and Lamin A splicing inconclusive.
Screening OCCNc1nc(NCc2ccccc2)c2ccccc2n1 returned Sfp inh 5% and miR-21 act 6%.
CCOC(=O)c1cc(C)n(CC2CCC(C(=O)Nc3cccc(C(C)=O)c3)CC2)c1C (stereo not given) was read as G9a inh inconclusive and miR-21 act -1%.
CC1=C(C)C(c2ccccc2)NC(=S)N1 (stereo not given) was read as JMJD2E inh -1%, G9a inh inconclusive, ALDH1A1 block 13µM*, Sfp inh 5%, miR-21 act -7% and Lamin A splicing -12%.
Screening C=C1C(C(=O)Nc2ccccc2)C1C(=O)Nc1ccccc1 (stereo not given) returned JMJD2E inh 4%, Sfp inh -2% and miR-21 act -7%.
CCOC(=O)c1c(S(=O)(=O)NCC(=O)N(C)Cc2ccccc2)c(C)n(C)c1C was read as G9a inh -7%[59 µM], miR-21 act -12% and Lamin A splicing -24%[46 µM].
COc1ccc(NC(=S)NCCCN2CCCC2)cc1 was read as JMJD2E inh 7%, G9a inh 22%[12.7 µM], ALDH1A1 block 5%, Sfp inh 23%, miR-21 act 0% and Lamin A splicing -4%[46 µM].
CCN(CC(=O)Nc1ccc2c(c1)OCCO2)S(=O)(=O)c1ccc(F)cc1 was read as G9a inh 12%, Sfp inh 6% and miR-21 act -12%.
For CCCSc1nc(N2CCOCC2)c2c(c1C#N)CCCC2 the results were JMJD2E inh -4%, G9a inh 101%, ALDH1A1 block 14µM*, Sfp inh -21%, miR-21 act -14% and Lamin A splicing inconclusive.
`Cc1cc(C)c2c(CC(=O)Nc3ccc(S(=O)(=O)N4CCCC(C)C4)cc3)coc2c1` (stereo not given) gave G9a inh -30%[59 µM] and miR-21 act 17%.
Cc1c(N2C(=O)/C(=C3/C(=O)N(C)c4ccccc43)SC2=S)c(=O)n(-c2ccccc2)n1C was read as JMJD2E inh 5%, G9a inh inconclusive, ALDH1A1 block 0%, Sfp inh -3%, miR-21 act -2% and Lamin A splicing 1%.
Screening CC(=O)Nc1ccccc1-c1nc2ccc(C(=O)N3CCN(c4cccc(C)c4)C(C)C3)cc2[nH]c1=O (stereo not given) returned JMJD2E inh -24%, G9a inh inconclusive, ALDH1A1 block -2%, Sfp inh -4%, miR-21 act 5% and Lamin A splicing -11%.
CCS(=O)(=O)c1ncc(Cl)c(C(=O)Nc2c(C(=O)c3ccc(C)cc3)oc3ccccc23)n1 was read as G9a inh -7%[59 µM] and miR-21 act 1%.
Screening Cc1ccc(S(=O)(=O)Nn2c(C)nnc2-n2nc(C)cc2C)cc1 returned JMJD2E inh -5%, G9a inh -42%[59 µM], ALDH1A1 block 4%, Sfp inh -16%, miR-21 act -2% and Lamin A splicing 9%.
For COc1ccc([C@@H]2[C@@H]3C(=O)N(C(C)(C)C)C(=O)[C@@H]3[C@]3(C)C(=O)N(c4cccc(Br)c4)C(=O)N23)cc1 the results were G9a inh 7%, Sfp inh 16% and miR-21 act -1%.
Screening Cc1ccc(C2(C)NC(=O)N(CC(=O)Nc3cccnc3Cl)C2=O)cc1 (stereo not given) returned JMJD2E inh inconclusive, G9a inh 16%, ALDH1A1 block 3.2µM*, Sfp inh 12% and miR-21 act -2%.
Screening COc1cccc(NC=C2C(=O)OC3(CCCCC3)OC2=O)c1 returned JMJD2E inh -1%, G9a inh 11%[59 µM], ALDH1A1 block 1.6µM*, Sfp inh 9%, miR-21 act -14% and Lamin A splicing inconclusive.
CCCCCCCCCCCCCCCC(=O)OC(CC(=O)O)C[N+](C)(C)C (stereo not given) was read as JMJD2E inh -6%, G9a inh 32µM*!, ALDH1A1 block -7%, Sfp inh -24% and Lamin A splicing inconclusive.
For O=c1c(Cc2ccc(F)cc2)c(O)ccn1CCc1cnc[nH]1 the results were JMJD2E inh 11%, G9a inh -2%, ALDH1A1 block 15%, Sfp inh 6% and miR-21 act 1%.

Assay outcomes: PubChem BioAssay, National Center for Advancing Translational Sciences (NCATS)
